# Pol eta inh: inhibitors of human DNA polymerase eta; Q9Y253; recombinant Pol eta, fluorescent DNA replication assay; Potency, µM (highest dose often 114 µM), for the others: at the top dose activity change, negative = inhibition, most hits filed as inhibitors; 1.2% of 390,000 active; note: potency is the fitted concentration of half-maximal effect; % is set by controls: 0 for no effect and ±100 for the full control effect
#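 Pol eta at 10 nM preincubated with compounds 15 min at room temperature; reaction started with fluorescent substrate (50 nM final) and read kinetically at 0 and 10 min.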
# WRN inhibitor: WRN helicase (human) inhibition. WRN helicase unwinding, fluorescent forked duplex, kinetic. 0.46% of 360,000 active. AID 651768. Potency, µM (series often up to 114 µM), inactives show at the highest dose activity change, negative = inhibition, hits mostly inhibitors; note: potency is the fitted concentration of half-maximal effect; % is set by controls: 0 for no effect and ±100 for the full control effect; nearly all actives have a fitted effect of over 55% in size
#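 Fluorescence dequenching readout, ex 525 nm/em 598 nm, kinetic mode: forked duplex DNA (100 nM final) with adjacent fluorophore and quencher unwound by WRN (20 nM final) with 2 mM ATP. Compound preincubation 15 min, room temperature.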
# POLB inh: DNA polymerase beta (human) inhibition | AID 485314 | P06746 | Potency, µM (highest dose often 114 µM), for inactives: top-dose activity change, negative = inhibition, usual class: inhibitors | 1.3% of 340,000 active | Pol beta primer extension/strand displacement, fluorescence kinetic; note: potency is the fitted concentration of half-maximal effect; % is set by controls: 0 for no effect and ±100 for the full control effect
#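 Preincubation: enzyme (10 nM) with compound, 15 min, RT. Reaction: substrate added to 50 nM final. Reads: 0 and 10 min. Analysis: normalized, Hill fit.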
# Pol kappa inh: blocks human DNA polymerase kappa activity | Q9UBT6 | purified Pol kappa, fluorescent DNA synthesis assay, 10 min | Potency, µM (doses to about 107 µM), for inactives: top-dose activity, negative = inhibition, actives largely listed as inhibitors | 0.53% of 400,000 active | AID 588579; note: potency is the fitted concentration of half-maximal effect; % is set by controls: 0 for no effect and ±100 for the full control effect
#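 Kinetic fluorescence readout at 0 and 10 min followed reaction start with substrate at 50 nM final. Beforehand, enzyme (10 nM Pol kappa) stood 15 min with compound at room temperature; buffer-only wells were negative controls.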
# PI5P4Ka inh: PI5P4K alpha (human) kinase inhibition. max response, %. PI5P4Kalpha enzyme, ADP-Glo luminescence, 60 min; hits give low values. P48426. 1.2% of 330,000 active. AID 652105; active = max response of -50% or lower; inconclusive = between -30% and -50%; inactive = -30% or higher; note: value at the top dose of about 77 µM; % is set by controls: 0 for no effect and ±100 for the full control effect
# Target sequence (P48426 whole entry, looked up): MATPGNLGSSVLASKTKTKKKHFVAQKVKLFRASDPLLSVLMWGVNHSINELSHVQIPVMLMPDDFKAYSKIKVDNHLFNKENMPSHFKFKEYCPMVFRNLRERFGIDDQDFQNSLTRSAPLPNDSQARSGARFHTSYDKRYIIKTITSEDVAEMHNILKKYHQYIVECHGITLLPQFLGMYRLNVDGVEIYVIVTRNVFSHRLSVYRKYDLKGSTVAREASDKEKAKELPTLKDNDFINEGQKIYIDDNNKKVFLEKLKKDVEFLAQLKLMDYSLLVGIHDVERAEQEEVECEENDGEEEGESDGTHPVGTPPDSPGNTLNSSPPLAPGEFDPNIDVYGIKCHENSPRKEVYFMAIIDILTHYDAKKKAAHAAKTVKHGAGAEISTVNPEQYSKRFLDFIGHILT
#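 Compounds were pin-transferred onto PI5P4Kalpha and substrate in HEPES pH 7.4 buffer with EGTA, CHAPS and 5% DMSO. ATP (5 microM final) started the reaction, which ran 60 minutes at room temperature before ADP-Glo detection.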
# Pol iota inh: blocks human DNA polymerase iota activity. Q9UNA4. 1% of 390,000 active. Pol iota fluorescent replication assay, 10 min. Potency, µM (doses to about 115 µM), for inactives: at the top dose activity, negative = inhibition, most hits filed as inhibitors; note: potency is the fitted concentration of half-maximal effect
#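 Pol iota at 10 nM preincubated 15 min with compounds at room temperature; reaction started with fluorescent substrate, 50 nM final. Fluorescence read kinetically at 0 and 10 min; buffer-only wells as negative control.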
# * hit, by the source's call; ? = inconclusive; . = no result shown; [ ] = dose if it differs, or a comment. Most compounds without a hit are left out; they make up all but 2.8% or so of the library. Unless noted, calls come from the whole dose curve; as a rule, active = well fitted curve in the direction sought with a large enough effect; inconclusive = small, poorly fitted or top-dose-only effect, or another doubt; inactive = no such curve, though single readings can be large; an effect the other way counts as inactive or inconclusive.
SMILES,Pol eta inh,WRN inhibitor,POLB inh,Pol kappa inh,PI5P4Ka inh,Pol iota inh
C=CCn1c(SCc2ccccc2F)nc2cc(C(=O)O)ccc2c1=O,1%,-7%,-1%,-9%,-74*,22%
COc1cc2cc(CN(Cc3nnnn3Cc3ccco3)C3CCCCC3)c(=O)[nH]c2cc1OC,?,?,45µM*,?,-20,?
O=C1NC(=S)SC1=Cc1ccccc1Br,?,?,.,-10%,-72*,?
Cc1ccc(CN(C(=O)c2ccc(OCC(C)C)cc2)c2ccccn2)o1,-15%,.,0%,-24%,.,23%
COc1ccc(C)cc1Nc1n[n+](-c2ccccc2)c(-c2c(OC)ccc3ccccc23)s1,-25%,11%,.,2%,-54*,30%
Cc1n[nH]c(C)c1Sc1ccccc1[N+](=O)[O-],-21%,-6%,-27%,-9%,-1,108%
COc1ccc(C(=O)c2cc3ccc(O)cc3oc2=O)cc1,3%,-11%,1%,-11%,.,?
O=c1c2ccccc2nc(/C=C/c2cccnc2)n1CCc1ccccc1,?,?,17%,-22%,-5,7.9µM*
Cc1nnc2c3ccccc3nc(Nc3cccc(O)c3)n12,-16%,.,-1%,8%,.,29%
NC(=O)c1ccsc1NC(=O)CSc1nnc2ccccn12,?,-7%[11.6 µM],25µM*,-21%,?,?
CC(=O)CS(=O)(=O)c1ccc(Oc2ccc(S(=O)(=O)CC(C)=O)cc2)cc1,?,-18%,32µM*,?,-28,?
O=C(N/N=C/c1cccnc1)c1cccc(NC(=O)c2ccc(Cl)cc2)c1,?,?,40µM*,-20%,3,?
COC(=O)C1=C(CCc2ccccc2)NC(=O)NC1c1ccc([N+](=O)[O-])cc1 (stereo unspecified),-8%,-8%,.,-6%,0,-2%
C/C=C\C=C/C(=O)Nc1cccc(C2=NOC3(C2)C[C@H](C(N)=O)N(C(=O)CC)C3)c1 (stereo partly specified),?,-19%,-2%,-4%,-4,?
Cc1ccc(OCCNC(=O)[C@H]2O[C@@H](n3cnc4c(N)ncnc43)[C@H](O)[C@@H]2O)cc1C,.,-7%,.,.,4,.
COc1ccccc1NC(=O)CCn1cnc2ccccc2c1=O,.,.,?,-5%[60.1 µM],.,89µM*
OCCn1c(CSc2nnc(-c3ccco3)n2-c2ccccc2)nc2ccc(Cl)cc21,?,-20%,20µM*,2%,-19,?
COc1ccccc1-c1nnc2sc(COc3ccc(Cl)cc3Cl)nn12,-10%,-10%,56µM*,-25%,.,-15%
O=C(Cn1c(SCCOc2ccccc2Cl)nc2ccccc21)N1CCOCC1,-12%,.,14%,-2%,.,54%
COC(=O)c1ccc2c(c1)SC1=C(CCCC1=O)N2,-15%,79µM*,0%,-17%,0,-23%
CCOC(=O)/C(C#N)=C/c1cccn1-c1ccc(Cl)cc1,-20%,-3%,-7%,2%,-1,84%
Cc1ccc(-n2c(-c3ccccc3)n[nH]c2=S)cc1,-19%,-2%,9%,-4%,9,?
Cc1cc(C(F)F)n2nc(C(=O)Nc3sc4c(c3C#N)CCC4)nc2n1,22µM*,-30%,?,?,-5,50µM*
CC1(C)O[C@@H]2C[C@H]3[C@H]4C[C@H](F)C5=CC(=O)C=C[C@@]5(C)[C@@H]4[C@H](O)C[C@]3(C)[C@]2(C(=O)CO)O1,.,.,.,-10%[12 µM],.,.
CCOC(=O)c1cc(=O)n2[nH]c(-c3ccc(C)cc3)cc2n1,-12%,6%,-10%,-18%,?,-2%
CC(=O)Nc1ccc(S(=O)(=O)Nc2cc(-c3cn4ccccc4n3)ccc2C)cc1,-4%,.,40%,5%,.,32%
Cc1ccc2c(c1)-c1onc(C(=O)N3CCN(c4cccc(C)c4C)CC3)c1CO2,1%,.,-8%,-6%,.,19%
COc1ccccc1NC(=O)NNC(=O)c1ccc(-c2ccccc2)cc1,-20%,8%,-11%,-4%,-4,-10%

# Screening data (PubChem)
